Data on 99 molecules can be found in PubChem BioAssay AID430 (Sanford-Burnham Center for Chemical Genomics, 2006).

In all, about 63,000 compounds went through this assay and about 1,100 (1.7%) were called active. This excerpt belongs to a sample that is enriched for actives. Entries with a potency or affinity are not part of this list. Unmarked numbers belong to inactive results. No stated cut-off is given here; in the data, active means cytotoxicity above about 50%; inactive means the rest.

This test is described as follows: cytotoxicity in HPDE-C7 cells, cell-based, fluorescence, HTS (AID 430).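 Further: cells exposed to compound for 48 hours before viability readout; 0% = vehicle and 100% = reference cytotoxic drug.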 The conditions noted are these: HPDE-C7 pancreatic duct cells viability, at 10 µM, active compounds read high.
`O=C(Nc1nc(-c2ccncc2)cs1)c1ccco1`: the cytotoxicity is 9.1%. The result for `Cc1cccc(NC(=O)c2cc3n(n2)C(C(F)(F)F)CC(c2ccc4c(c2)OCO4)N3)c1` (centres undefined) reads 74.1% (active). With `COc1ccc(-n2cnnc2SCC(=O)c2cc(C)n(Cc3cccs3)c2C)cc1`, the cytotoxicity was 0.5%. The result for `CCNc1nc(N2CCCCC2)nc(-n2nnc(C(=O)OCC)c2C)n1` reads -22.1%; that for `Cn1c(NCCCO)nc2c(c1=O)C1(CCCCC1)Cc1ccccc1-2`, 53.9% (active). To `CC(C)Cn1c(N)c(C(=O)NCc2cccs2)c2nc3ccccc3nc21` belongs 63.9% (active). Take `CC1(C)Cc2c(sc3c2c(=N)n(Cc2ccco2)c(=O)n3CC(=O)Nc2ccc(Cl)cc2)CO1`: the cytotoxicity was 51.5% (active).

For `Cn1c(NCc2ccccc2)nc2c1c(=O)n(Cc1ccccc1)c(=O)n2C`, the cytotoxicity is 5.6%. Regarding `COc1cc(-c2ccccc2)nc(N)n1`, the cytotoxicity is -3.4%. `CC(C)n1c(Nn2cnnc2)nc2ccccc21`: the cytotoxicity was 3.1%. To `COc1ccc(-c2nnnn2CCc2ccccc2)cc1` belongs -7.2%; to `COc1cc2c(=O)n(-c3ccc(C)cc3)c(=O)n(CC(=O)c3ccc4c(c3)OCO4)c2cc1OC`, 6.8%. As for `CCN(Cc1cc2cc(C)ccc2[nH]c1=O)C(=O)c1cccc(OC)c1`, the cytotoxicity is 0.1%. On to `COc1ccc(C2CC(=O)c3cnc(NC(=O)c4cc(OC)cc(OC)c4)nc3C2)cc1` (centres undefined), for which the cytotoxicity is -16.4%. `O=C(NCc1ccco1)c1cc(-c2ccc(Cl)cc2)on1`: the cytotoxicity was 5.9%. To `Cc1noc(C)c1CSc1nc2ccccc2nc1NS(=O)(=O)c1ccc(Cl)cc1` belongs 81.1% (active); to `C=CCNc1oc(Cc2cccc3ccccc23)nc1C#N`, -12%; to `COc1ccc(NC(=O)c2cnc3ccccn3c2=O)c(OC)c1`, 1%. To `COc1ccccc1NC(=O)c1cc2n(n1)C(C(F)(F)F)CC(c1ccc3c(c1)OCO3)N2` (centres undefined) belongs 38.9%. The result for `CCc1nc(SCC(=O)Nc2cc(C)on2)c2c(C)c(C)sc2n1` reads -1.6%; that for `COCCSc1nnc(NS(=O)(=O)Cc2ccccc2)s1`, -1.4%.

Regarding `NC(=O)c1nn(-c2ccccc2)nc1NC(=O)CN1CCCCC1`, the cytotoxicity is -13.3%. To `CCOc1ccc(C)cc1S(=O)(=O)NC1CCCCC1` belongs 4.3%; to `COc1ccc(OC)c(NS(=O)(=O)c2ccc(SC)cc2)c1`, 36.3%. To `CCOC(=O)Cc1nnc2c(Nc3ccccc3F)nc3nonc3n12` belongs 61.6% (active). For the molecule `O=S(=O)(c1ccc(OCC(O)CNCc2ccco2)c(Cl)c1)N1CCOCC1` (centres undefined), the cytotoxicity was -9.8%.

`COc1ccc(CCNS(=O)(=O)c2cccc(S(=O)(=O)N3CCCC3)c2)cc1OC`: the cytotoxicity was -3.9%. Turning to `O=C(CSc1c2c(nc3ccc(Cl)cc13)CCCC2)N1CCN(C(=O)c2ccco2)CC1`, the cytotoxicity was 106% (active).

In the case of `CC1CN(S(=O)(=O)c2ccc(C(=O)Nc3nnc(-c4ccc5c(c4)CCCC5)o3)cc2)CC(C)O1` (centres undefined), the cytotoxicity is 41.7%.

As to `O=C(CCn1c(=O)[nH]c2ccccc2c1=O)N1CCN(c2cccc(C(F)(F)F)c2)CC1`, the cytotoxicity was -11.5%. The result for `Nc1nc(F)nc2c1ncn2[C@@H]1O[C@H](CO)[C@@H](O)[C@@H]1O` reads 13.2%; that for `Cn1c(=O)c2c(ncn2CC(=O)N2CCN(c3ccc(F)cc3)CC2)n(C)c1=O`, 4.3%; that for `CCCSc1nc2c(c(=O)[nH]c(=O)n2C)n1C`, 2.1%. To `COc1ccccc1-c1cc(C(F)(F)F)nc(S(=O)(=O)CCCC(=O)N2CCCCC2C)n1` (centres undefined) belongs 88.8% (active); to `C=C(C)CSc1nc2ncccc2[nH]1`, -0.6%; to `Cn1cc(S(=O)(=O)Cc2ccc(F)cc2)c2ccccc21`, 8.8%.

As for `COc1cc(C2C(C#N)=C(C)NC3=C2C(=O)CC(C)(C)C3)ccc1O` (centres undefined), the cytotoxicity was -9.2%.

In the case of `Cc1ccc(-c2noc(CCC(=O)NCCCN3CCN(c4ccc(F)cc4)CC3)n2)cc1`, the cytotoxicity is -1.5%. `O=C1CC(c2cccnc2)c2cc3c(cc2N1)OCCO3` (centres undefined): the cytotoxicity is 5.1%.

Regarding `CC(=O)C1=C(O)C(=O)N(Cc2ccco2)C1c1ccccc1` (centres undefined), the cytotoxicity is -10.9%. The result for `CCOc1ccccc1NC(=O)Cn1nnc(C(=O)NCc2ccco2)c1N` reads 63% (active); that for `O=C(CN1C(=O)c2ccccc2S1(=O)=O)Nc1ccc(S(=O)(=O)N2CCCCC2)cc1`, -22%. For `COC(=O)C1=C(C)N(c2cccc(Cl)c2)C(=O)C1`, the cytotoxicity was -4.9%. To `COc1cc(NC(=O)c2ccco2)ccc1NC(=O)c1ccccc1Cl` belongs 2.8%; to `COc1ccc2nc(SCC(=O)NC(C)C)[nH]c2c1`, -13.4%. Turning to `COCCN(CC(=O)NCc1ccc(F)cc1)C(=O)CCC(=O)Nc1nccs1`, the cytotoxicity was 3.1%. To `Cc1ccc(S(=O)(=O)NCc2ccncc2)cc1` belongs 3.6%; to `Nc1c(S(=O)(=O)c2ccccc2)c2nc3ccccc3nc2n1/N=C/c1ccco1`, 69% (active).

With `COC(=O)c1ccc2[nH]c(C)cc(=O)c2c1`, the cytotoxicity is -15.1%. To `CC(=O)OC[C@H]1O[C@@H](n2ccc(=O)[nH]c2=S)C(OC(C)=O)C1OC(C)=O` (some centres undefined) belongs -1%; to `CCOC(=O)C1CCN(C(=O)CSc2n[nH]c(=O)[nH]c2=O)CC1`, 9.8%; to `CCC(NC(=O)Nc1ncccc1C)(C(F)(F)F)C(F)(F)F`, -6.7%.

Take `CCN1CCN(c2ncnc3c2cnn3-c2ccc(C)cc2C)CC1`: the cytotoxicity is -8.1%.

In the case of `O=C(CSc1ncn(-c2ccccc2)n1)Nc1nc2ccccc2s1`, the cytotoxicity is 9.1%. To `CC1CCN(S(=O)(=O)c2ccc3[nH]c(=O)c(=O)[nH]c3c2)CC1` belongs -9%; to `CCn1c(SCC(=O)Nc2nc3ccccc3s2)nnc1-c1ccc(OC)cc1`, 58.5% (active). The result for `CCOc1ccc2[nH]c(=O)c(CN(Cc3ccccc3)C(=O)N3CCCC3)cc2c1` reads -4.5%; that for `C=CCn1c(C)cc(C(=O)CSc2nnc(Cc3ccccc3)o2)c1C`, -20.7%. The result for `Oc1ccccc1-c1nc(NCc2ccco2)c2ccccc2n1` reads 0.8%; that for `O=C(CCN1CCN(c2ccccc2F)CC1)Nc1ccccc1F`, -8.5%. Consider `COc1cc(CO)cc(Br)c1OCC(=O)O`, for which the cytotoxicity is -22.6%. As for `Cc1ccc(NC(=O)c2ccco2)cc1C`, the cytotoxicity is -2.6%. The result for `Cc1c(C(=O)OC2CCC(C)CC2)[nH]c2c1C(=O)CCC2` (centres undefined) reads -8.8%; that for `CCCCn1c(=O)[nH]c2ccccc21`, 9.9%; that for `c1ccc(CSc2nnc(-c3c[nH]c4ccccc34)o2)cc1`, -3.6%. On to `COc1ccc(-c2nc(C#N)c(NCCCN3CCOCC3)o2)cc1`, for which the cytotoxicity is -6.6%. To `O=c1[nH]c2ccc(S(=O)(=O)N3CCCCC3)cc2[nH]1` belongs -1.4%; to `Cc1cc(C)nc(-n2nc(C)cc2NC(=O)CN2CCc3ccccc3C2)n1`, 19.1%; to `CN(Cc1cnn(C)c1)C(=O)c1cc2ccccc2oc1=O`, -0.7%. Consider `O=C(C1CCC(Cn2c(=S)[nH]c3ccccc3c2=O)CC1)N1CCOCC1` (centres undefined), for which the cytotoxicity is -5.9%.

For the molecule `c1ccc(CCN2CN(CCCN3CCOCC3)c3nc4ccccc4n3C2)cc1`, the cytotoxicity was -23.9%. The result for `CCOC(=O)CCn1c(CC(=O)OCC)nc2ccccc21` reads -8.6%; that for `Cc1ccc(OCC(=O)N2CCN(C3=NS(=O)(=O)c4ccccc43)CC2)cc1`, 0.8%; that for `O=C(c1nn2c(C(F)(F)F)cc(-c3ccco3)nc2c1Br)N1CCCc2ccccc21`, 51.8% (active). Turning to `Fc1cccc2sc(Nc3nnc(-c4ccco4)o3)nc12`, the cytotoxicity was 53.7% (active). `COC(=O)c1cc2occc2n1CC(=O)Nc1ccc(OC)c(OC)c1`: the cytotoxicity was -0.3%.

`Cc1c(-c2nc(N)nc(Nc3ccccc3F)n2)oc2ccccc12`: the cytotoxicity was 15%. For the molecule `COCCN(CCOC)C(=O)CCn1c(=O)oc2ccccc21`, the cytotoxicity was -0.2%. With `COc1cccc(Oc2cn[nH]c2-c2ccc(O)cc2O)c1`, the cytotoxicity was 36%. To `Cc1cc(C(=O)N2CCN(Cc3ccc4c(c3)OCO4)CC2)on1` belongs 0.3%; to `COC(=O)c1c(C)n(-c2ccccc2)c2ccc(O)cc12`, 11.1%; to `COC(=O)c1ccccc1NC(=O)CSc1nnc(-c2cccc(NC(C)=O)c2)n1C`, 6.2%. The result for `Cc1ccc(C)c(N2CCN(C(c3ccncc3)c3nnnn3Cc3ccccc3)CC2)c1` (centres undefined) reads 27.4%. On to `Cc1cccc(S(=O)(=O)Nc2cccc(-c3cn4ccsc4n3)c2)c1`, for which the cytotoxicity is 36.1%. To `O=C(O)C1C2CCC(C2)C1C(=O)Nc1nc2ccccc2s1` (centres undefined) belongs -5.1%; to `Cc1c(Cl)cccc1NC(=O)Cn1cccc1`, 3.2%.

As to `CC(=O)c1ncnn1CC(=O)c1ccc(Cl)cc1Cl`, the cytotoxicity was 13.6%. In the case of `COc1ccc(CNC(=O)c2csnn2)cc1`, the cytotoxicity is -14.5%. Consider `COc1cccc(Oc2cn[nH]c2-c2ccc(OC)cc2O)c1`, for which the cytotoxicity was 72.7% (active). To `CCOC(=O)c1ccc2c(c1)nc(SCc1cn3ccsc3n1)n2CC` belongs 19.7%. The result for `O=C(O)c1cnn2c1NC(c1ccc(F)cc1)CC2C(F)(F)F` (centres undefined) reads -9.5%. As to `COc1ccc(CNC(=O)c2cc(-c3ccc(OC)c(OC)c3)on2)cc1`, the cytotoxicity was 1%. Consider `CCOC(=O)c1[nH]c2ccc(F)cc2c1NC(=O)CN1CCc2cc(OC)c(OC)cc2C1`, for which the cytotoxicity is -3.8%. `COc1cccc(-c2nnc(NC(C)=O)o2)c1`: the cytotoxicity is 7.6%. The result for `Cc1cc(C(=O)NCCCN2CCN(C3CCCCC3)CC2)n(-c2ccccc2)n1` reads 1.4%; that for `CCCCSCCCNC(=O)CS(=O)Cc1nc(-c2cccc(C)c2)oc1C` (centres undefined), -17.4%; that for `O=C(O)c1cccc(CN2C(=O)SC(Nc3ccccc3)C2=O)c1` (centres undefined), -3.2%. The result for `O=C(Nc1nc(-c2ccc(Cl)s2)cs1)c1cccs1` reads 12.2%; that for `Cc1ccc2nc(SCCC#N)nc(C)c2c1`, -10.1%.
